Among the data in PubChem BioAssay are composite z-score and z-score values, retold here.

Active and inactive are the calls of the source. Unless noted, how the calls were made is not given here.

For experiment [1], the system named is Wnt5a (protein binding on small-molecule microarray). Briefly: small molecules binding Wnt5a protein – biophysical, small-molecule microarray, 635/667 nm fluorescence, primary screen (AID 1142).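 Further: fluorescence read at 667 nm with signal to noise per printed feature.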 The following applies: 635 nm fluorescence, higher = more signal.
Experiment [2] is described as follows: ATP-based viability of Huh7 replicon cells – cell-based, CellTiter-Glo luminescence, basal, 48 h, cytotoxicity control for HCV replication inhibitor project, primary screen (AID 1143).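 Further: Huh7 hepatoma cells carrying a hepatitis C replication reporter with no stimulus; test concentration not given here.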 As to conditions: higher = more signal, called active from +8 up or from −8 down.
A short description of experiment [3]: Pseudomonas biofilm growth suppression – PAO1 strain, BacTiter-Glo luminescence, LB-PBS, primary screen (AID 1144). The following applies: P. aeruginosa PAO1 biofilm, 12 h, higher = more signal.
A short description of experiment [4]: basal CRE-LacZ reporter activity in PC12 – cell-based, unstimulated, primary screen (AID 1145). The following applies: no forskolin, luminescence, 4.5 h, higher = more signal, called active from +8 up or from −8 down.
Experiment [5] in a line: forskolin-driven CRE-LacZ activity in PC12 – cell-based, CRE-LacZ reporter, forskolin-stimulated, primary screen (AID 1146).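 Further: PC12 cells with 6xCRE LacZ reporter stimulated by forskolin 10 µM; beta-galactosidase reporter signal reflecting CREB driven transcription.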 The following applies: luminescence, 4.5 h, higher = more signal, called active from +8 up or from −8 down.
For experiment [6], the target named is Streptavidin (Streptomyces avidinii) (UniProt P22629). Briefly: compounds binding control protein streptavidin – biophysical, small-molecule microarray, 635/667 nm fluorescence, artefact control for SMM compound annotation, primary screen (AID 1147).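 Further: signal reflects streptavidin binding to arrayed compounds as a control protein.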 The following applies: higher = more signal.
A short description of experiment [7]: probe aInhba binding on compound microarray – biochemical, small-molecule microarray, 635/667 nm fluorescence, primary screen (AID 1148).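 Further: score merges 667nm spot fluorescence with signal-to-noise for antibody binding to printed compounds.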 As to conditions: higher = more signal.
The target of experiment [8] is Torsin-1A (Homo sapiens) (UniProt O14656). Briefly: TOR1A wild-type binding on microarray – cell lysate, small-molecule microarray, lysate, 635/667 nm, primary screen (AID 1149). The following applies: COS7 hTOR1A-WT lysate, 635 nm fluorescence, higher = more signal.
Experiment [9] shares this target. Briefly: torsin A mutant lysate binding on microarrays – cell lysate, small-molecule microarray, COS7 lysate, 635/667 nm fluorescence, primary screen (AID 1150).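 Further: score pools 667 nm emission and signal to noise measuring lysate protein binding.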 The following applies: COS7 hTOR1A mutant lysate, 635 nm fluorescence, higher = more signal.
Experiment [10] concerns Sonic hedgehog protein (Shh). Briefly: Sonic hedgehog microarray binding compounds – biochemical, small-molecule microarray, 635/667 nm fluorescence, primary screen (AID 1151).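 Further: Shh protein binding to compounds spotted on small-molecule microarray slides; score combines spot fluorescence intensity with signal-to-noise across triplicate slides.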 As to conditions: 635 nm fluorescence, higher = more signal.

Chain of Streptavidin (Streptomyces avidinii) (P22629 whole entry, looked up): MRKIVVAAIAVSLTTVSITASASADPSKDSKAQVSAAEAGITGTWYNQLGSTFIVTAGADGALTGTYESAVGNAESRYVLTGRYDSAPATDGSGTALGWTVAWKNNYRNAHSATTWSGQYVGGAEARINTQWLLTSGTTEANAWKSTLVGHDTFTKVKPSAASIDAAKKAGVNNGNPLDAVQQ
Chain of Torsin-1A (Homo sapiens) (O14656 whole entry, looked up): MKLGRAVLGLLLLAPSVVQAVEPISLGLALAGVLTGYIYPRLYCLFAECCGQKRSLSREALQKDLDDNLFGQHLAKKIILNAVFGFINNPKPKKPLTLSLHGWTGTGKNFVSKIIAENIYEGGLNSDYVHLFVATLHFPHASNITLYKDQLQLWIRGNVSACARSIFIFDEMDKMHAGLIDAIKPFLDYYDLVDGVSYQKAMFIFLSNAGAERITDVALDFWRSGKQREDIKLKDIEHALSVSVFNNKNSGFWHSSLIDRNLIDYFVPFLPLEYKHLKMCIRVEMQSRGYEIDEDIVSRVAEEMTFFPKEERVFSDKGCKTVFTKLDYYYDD

Take `CCCC[C@@H](O)C1=C(COc2ccccc2)C[C@H]2C(=O)N(Cc3ccccc3)C(=O)[C@H]2[C@H]1CO`: the composite z-score is -0.143 in [1]; -0.0098 in experiment [6]; -0.239 in experiment [7]; -0.152 with Torsin-1A (Homo sapiens) [8]; 0.107 in the experiment with Torsin-1A (Homo sapiens) [9]; 0.491 in [10]. Also, the z-score in experiment [2] was -2.03 (inactive); in experiment [3], 0.436 (inactive); in experiment [4], 7.39 (inactive); in [5], -0.695 (inactive).
Turning to `COc1cc2c(cc1O)C=[N+](Cc1sc3ccccc3c1Cl)CC2`, the composite z-score in experiment [1] is -0.245; in experiment [6], 0.0042; in [7], -0.0308; in the experiment with Torsin-1A (Homo sapiens) [8] it was 0.166; in the experiment with Torsin-1A (Homo sapiens) [9], 0.276; in experiment [10], 0.66. For the same compound, the z-score is -2.33 (inactive) in [2], 0.206 (inactive) in [3], -0.348 (inactive) in experiment [4] and 0.982 (inactive) in experiment [5].
Take `COC(=O)[C@@]1(Cc2ccc(F)cc2)[C@H]2c3cc(C(=O)N4CCCC4)n(Cc4ccc(C)c(F)c4F)c3C[C@H]2CN1C(=O)c1ccccc1`: the composite z-score in experiment [1] is -0.175; in [6], -0.286; in experiment [7] it was 0.12; in the experiment with Torsin-1A (Homo sapiens) [8] it was -0.259; with Torsin-1A (Homo sapiens) [9], -0.407; in [10] it was -0.472. In addition, the z-score is -0.944 (inactive) in [2], -0.298 (inactive) in experiment [3], 1.15 (inactive) in experiment [4] and -0.177 (inactive) in experiment [5].
Regarding `COCCOC(=O)N1C(=O)[C@@]2(c3cc(C#CC4=CCCCC4)ccc31)[C@H](c1ccccc1OCCO)N1[C@H](c3ccccc3)[C@H](c3ccccc3)OC(=O)[C@H]1[C@@H]2C(=O)NC[C@H](O)c1ccccc1`, the composite z-score in experiment [1] was 0.6; in [6] it was 0.423; in [7], -0.0428; with Torsin-1A (Homo sapiens) [8] it was 0.281; with Torsin-1A (Homo sapiens) [9] it was 0.501; in experiment [10], 2.13. For the same compound, the z-score was -4.97 (inactive) in experiment [2], 0.819 (inactive) in [3], -0.329 (inactive) in [4] and 0.083 (inactive) in [5].
`CC(C)C(O)C1C=CC2C(=O)N(c3ccccc3)C(=O)C2N1Nc1ccccc1` (stereo not given): the composite z-score in experiment [1] was 0.271; in [6], 0.874; in experiment [7] it was 0.0756; in the experiment with Torsin-1A (Homo sapiens) [8] it was 0.64; in the experiment with Torsin-1A (Homo sapiens) [9], 0.923; in experiment [10], 1.04. Moreover, the z-score in experiment [2] was -3.03 (inactive); in experiment [3], -1.35 (inactive); in [4], 0.819 (inactive); in [5], 0.418 (inactive).
For the compound `COc1ccc([Si](C)(C)[C@@H]2[C@@H](CC(=O)N3Cc4ccccc4C[C@H]3CO)O[C@]3(C(=O)N(Cc4ccc(N5C(=O)c6cccc7cccc5c67)cc4)c4ccccc43)[C@H]2C)cc1`, the composite z-score turned out to be 0.453 in [1]; 0.29 in experiment [6]; 0.0319 in experiment [7]; 0.645 with Torsin-1A (Homo sapiens) [8]; 0.592 in the experiment with Torsin-1A (Homo sapiens) [9]; 1.69 in [10]. Besides, the z-score was -2.28 (inactive) in experiment [2], -0.334 (inactive) in experiment [3], 2.34 (inactive) in experiment [4] and 0.972 (inactive) in experiment [5].
As for `CCOC(=O)C[C@H]1[C@H](OC(=O)c2cc3ccccc3oc2=O)[C@@H](NC(=O)c2ccc3ccccc3n2)c2cc(OCCCO)ccc2N1C(=O)Cc1ccc(OC)cc1`, the composite z-score in [1] was 0.155; in experiment [6] it was 0.386; in [7], -0.0136; with Torsin-1A (Homo sapiens) [8] it was -0.262; in the experiment with Torsin-1A (Homo sapiens) [9] it was -0.0557; in experiment [10], 1.56. Further, the z-score in [2] is -0.593 (inactive); in experiment [3], -1.05 (inactive); in experiment [4], -1.23 (inactive); in experiment [5], -0.74 (inactive).
For `C=CCN1C(=O)[C@]2(CCS(=O)(=O)c3ccccc3)N=C(c3ccc(OCCCO)cc3)O[C@@H]2c2ccccc21`, the composite z-score in experiment [1] came out at 0.782; in experiment [6], 0.479; in experiment [7] it was 0.0841; with Torsin-1A (Homo sapiens) [8], 0.659; in the experiment with Torsin-1A (Homo sapiens) [9], 0.573; in [10] it was 1.65. Moreover, the z-score in experiment [2] was -3.58 (inactive); in experiment [3], -0.492 (inactive); in experiment [4] it was 1.8 (inactive); in [5], -1.11 (inactive).
For the compound `C=C(/C(=C/C[C@H](OC(C)=O)c1ccc(CO)o1)c1cnc2ccccc2c1)C(C)C`, the composite z-score in experiment [1] turned out to be 0.473; in experiment [6], 1.44; in experiment [7] it was 0.0528; with Torsin-1A (Homo sapiens) [8] it was 1.27; with Torsin-1A (Homo sapiens) [9], 0.269; in experiment [10], 1.65. For the same compound, the z-score in [2] is 0.27 (inactive); in [3], -1.31 (inactive); in [4], -0.671 (inactive); in experiment [5] it was 0.647 (inactive).
With `CCCC=C(CCC)[C@@H](NC(=O)C(C)(C)C)c1ccc(C(=O)OC)cc1`, the composite z-score is 0.0146 in experiment [1]; 1.69 in [6]; 0.127 in experiment [7]; -0.0649 in the experiment with Torsin-1A (Homo sapiens) [8]; 0.123 in the experiment with Torsin-1A (Homo sapiens) [9]; -0.824 in experiment [10]. Also, the z-score in [2] is -2.97 (inactive); in experiment [3], -0.168 (inactive); in experiment [4], -0.379 (inactive); in experiment [5] it was -0.744 (inactive).
On to `COc1ccc(CCNC(=O)[C@@H]2c3ccccc3C(=O)N(C3CCCCC3)[C@H]2c2ccc(CO)cc2)cc1`, for which the composite z-score was 0.378 in [1]; -0.11 in experiment [6]; -0.0087 in experiment [7]; -0.78 with Torsin-1A (Homo sapiens) [8]; 0.767 with Torsin-1A (Homo sapiens) [9]; -0.0203 in [10]. Moreover, the z-score in experiment [2] is -2.93 (inactive); in [3], -0.0661 (inactive); in [4], -0.295 (inactive); in [5], -0.582 (inactive).
For the compound `O=C(NCCN1CCOCC1)[C@@H]1c2ccccc2C(=O)N(Cc2ccccc2Cl)[C@H]1c1ccc(CO)cc1`, the composite z-score in experiment [1] is -0.38; in experiment [6], -0.831; in experiment [7] it was -0.32; in the experiment with Torsin-1A (Homo sapiens) [8], -0.826; in the experiment with Torsin-1A (Homo sapiens) [9] it was 1.23; in experiment [10], -1.07. In addition, the z-score in experiment [2] was -0.276 (inactive); in experiment [3] it was 0.11 (inactive); in [4], -0.295 (inactive); in experiment [5] it was -0.6 (inactive).
As to `COc1cc(OC)c(C(O)C2C=CC3C(=O)N(Cc4ccccc4)C(=O)C3N2n2cnnc2)cc1Br` (stereo not given), the composite z-score is 0.25 in [1]; 1.22 in [6]; -0.0087 in experiment [7]; 2.73 with Torsin-1A (Homo sapiens) [8]; 2.4 in the experiment with Torsin-1A (Homo sapiens) [9]; 0.116 in [10]. Further, the z-score in experiment [2] was -3.56 (inactive); in [3] it was -0.664 (inactive); in [4], 0.677 (inactive); in experiment [5], -1.4 (inactive).
Consider `CC1CC/C=C\[C@H]2OC34C=CCN(c5ccc(Cl)cc5)C(=O)[C@H]3N(C(C)CO)C(=O)[C@]4(C)C2C(=O)O1` (stereo not given in full), for which the composite z-score was -0.304 in experiment [1]; -0.367 in experiment [6]; -0.401 in [7]; -0.979 in the experiment with Torsin-1A (Homo sapiens) [8]; -1.5 with Torsin-1A (Homo sapiens) [9]; -0.374 in experiment [10]. The z-score was 0.0276 (inactive) in [2], 0.2 (inactive) in experiment [3], -0.0859 (inactive) in experiment [4] and 0.325 (inactive) in [5].
Consider `CCCC=C(CCC)[C@@H](NS(=O)(=O)CC12CCC(CC1=O)C2(C)C)c1ccc(C(=O)OC)cc1` (stereo not given in full), for which the composite z-score in experiment [1] was determined as 0.0202; in [6] it was 0.333; in [7] it was 0.361; with Torsin-1A (Homo sapiens) [8], 0.924; with Torsin-1A (Homo sapiens) [9] it was 0.792; in experiment [10], 0.31. Moreover, the z-score in [2] was -0.816 (inactive); in experiment [3], -1.06 (inactive); in experiment [4], -0.572 (inactive); in experiment [5], 0.0711 (inactive).
On to `C=C(COC)/C(=C/C[C@H](OC(=O)c1ccncc1)c1ccccc1OCCO)c1cc(C(=O)OC)ccc1OC`, for which the composite z-score is 0.163 in [1]; -0.275 in experiment [6]; -0.0136 in experiment [7]; 1.19 in the experiment with Torsin-1A (Homo sapiens) [8]; 0.664 with Torsin-1A (Homo sapiens) [9]; 1.71 in [10]. Besides, the z-score was -2.17 (inactive) in experiment [2], 0.492 (inactive) in [3], 11.9 (active) in experiment [4] and 2.47 (inactive) in experiment [5].
